Where “and” joins values, the source holds several entries; their conditions need not be identical. Equal values may be shown once. More than one record can exist for a structure, and the calls need not agree. Calls of active or inactive are those of the source. Rule for the calls: active = hit-call score of the fitted dose curve at least 0.9, where 1 is the maximum; inactive = score below 0.9.

These results are taken from PubChem BioAssay (EPA / NIEHS).

Read-out in the experiment: Matrix Metallopeptidase 3 (MMP3), MMP3 (gene 4314)
Nature of the experiment: BSK_BF4T_MMP3: BioMAP Diversity Plus: BF4T Assay for Matrix Metallopeptidase 3 (MMP3) Biomarker Activity (AID 2284271). The following applies: primary human bronchial epithelial cells with fibroblasts. As to the method: BSK_BF4T is a cell-based, multiplexed-readout assay that uses bronchial epithelial cells and dermal fibroblasts, a human vascular primary cell, with measurements taken at 24 hours after chemical dosing in a microplate: 96-well plate.BSK_BF4T_MMP3 is an assay component measured in the BSK_BF4T assay. It measures MMP-3 antibody related to regulation of gene expression using ELISA technology.Data from the assay component BSK_BF4T_MMP3 was analyzed at the endpoint, BSK_BF4T_MMP3, in the positive analysis fitting direction relative to DMSO as the negative control and baseline of activity. Using a type of binding reporter, gain or loss-of-signal activity can be used to understand protein changes. To generalize the intended target to other relatable targets, this assay endpoint is annotated to the 'protease' intended target family, where the subfamily is 'matrix metalloproteinase'.
The levels of cell surface (or secreted, indicated by the prefix "s") biomarker endpoints were measured by ELISA. Overt cytotoxicity to cells in confluent adherent cultures (all systems other than the BT system) was assessed by measuring total protein levels using sulforhodamine B (SRB) staining in parallel cultures at the time of biomarker measurements, indicated as SRB endpoints. For proliferation assays for adherent cell types, individual cell types are cultured at sub-confluence and relative cell numbers quantified by SRB staining at time points optimized for each system (48 h: 3C and CASM3C systems; 72 h: BT and HDF3CGF systems; 96 h: SAg system). SRB was performed by staining cells with 0.1% SRB after fixation with 10% TCA and reading wells at 560 nm.Viability and proliferation of PBMC (T cells) was quantified by Alamar Blue reduction for the SAg and BT systems. For PBMC viability (referred to as PBMC Cytotoxicity within the assay endpoint names), cells were plated (75,000/well in a 96-well plate) and then chemical samples added for 1 h before addition of activators, SEB and TSST-1 (20 ng/mL final concentration each). Cells were incubated for 90 h. Then, Alamar Blue (20 uL/well) (Invitrogen, Cat DAL1100) was added for 6 h, and the plates were read with a fluorescence microplate reader at 546/580 nm (excitation/emission). For PBMC proliferation, cells were plated and activated as above but incubated for only 16 h prior to addition of Alamar Blue. Plates were read after 6 h.
As to `O=S(=O)(O)CCC(F)(F)C(F)(F)C(F)(F)C(F)(F)F`, the outcome was inactive.
The same measure, in the same setting: in the case of `OCC(F)(F)C(F)(F)C(F)(F)C(F)(F)C(F)(F)C(F)(F)CO` it was “inactive”; in that of `O=C(Cl)C(F)(F)C(F)(F)C(F)(F)C(F)(F)C(F)(F)C(F)(F)F`, “inactive”.
As for `NS(=O)(=O)C(F)(F)C(F)(F)C(F)(F)C(F)(F)C(F)(F)C(F)(F)F`, the AC50 is 49.5 µM (active) and the outcome was inactive.
Take `C=CC(=O)OCC(F)(F)C(F)(F)C(F)(F)COC(=O)C=C`: the outcome was inactive.
Turning to `C=CC(=O)OCC(F)(F)C(F)(F)C(F)(F)C(F)(F)C(F)(F)C(F)(F)C(F)(F)C(F)F`, the outcome was inactive.
Same read-out and setting: for `OCC(F)(F)C(F)(F)C(F)(F)CO` the value was “inactive”.
Regarding `CCN(CCO)S(=O)(=O)C(F)(F)C(F)(F)C(F)(F)C(F)(F)C(F)(F)C(F)(F)C(F)(F)C(F)(F)F`, the AC50 was 24 µM (active) and the outcome was inactive.
As to `FC(F)(F)C(F)(F)C(F)(F)C(F)(F)C(F)(F)C(F)(F)C(F)(F)CCI`, the outcome was inactive.
As to `OCC(F)(F)C(F)(F)C(F)(F)C(F)(F)C(F)(F)C(F)(F)C(F)(F)C(F)(F)CO`, the AC50 is 19.3 µM (active) and the outcome was inactive.
`O=C(O)CCC(F)(F)C(F)(F)C(F)(F)C(F)(F)C(F)(F)C(F)(F)C(F)(F)F`: the outcome was inactive.
Regarding `OCCCC(F)(F)C(F)(F)C(F)(F)C(F)(F)C(F)(F)C(F)(F)C(F)(F)C(F)(F)F`, the concentration at half-maximal activity (AC50) is 40.1 µM (active) and 40.6 µM (active).
On to `FC(F)(F)C(F)(F)C(F)(F)C(F)(F)C(F)(F)C(F)(F)CC[Si](Cl)(Cl)Cl`, for which the outcome was inactive and the AC50 is 0.211 µM (active).
For `O=C(O)C(F)(F)C(F)(F)C(F)(F)OC(F)(C(F)(F)F)C(F)(F)F`, in that order: “inactive” and 39.5 µM (active).
As to `NCC(F)(F)C(F)(F)C(F)(F)C(F)(F)C(F)(F)C(F)(F)F`, the result was inactive.
On to `CCOC(=O)CC(=O)C(F)(F)C(F)(F)F`, for which the result was inactive.
On the same count and under the same terms, in the case of `C=C(C)C(=O)OCC(F)(F)C(F)(F)C(F)(F)C(F)F` it was “inactive”; in that of `COC(F)(C(F)F)C(F)(F)F` (stereo not given), “inactive”; in that of `O=C(F)C1(F)C(F)(F)C(F)(F)C(F)(F)C(F)(F)C1(F)F`, “inactive”.
Same read-out and setting: for `C=CC(=O)OCCC(F)(F)C(F)(F)C(F)(F)C(F)(F)F` the value was “inactive”; for `O=C(O)CCC(F)(F)C(F)(F)C(F)(F)F`, “inactive”; for `NC(=O)C(F)(F)C(F)(F)C(F)(F)F`, “inactive”.
Take `CNS(=O)(=O)C(F)(F)C(F)(F)C(F)(F)C(F)(F)C(F)(F)C(F)(F)C(F)(F)C(F)(F)F`: the result was inactive and the AC50 is 13.3 µM (active).
Take `OC(O)C(F)(F)C(F)(F)F`: the outcome was inactive.
Regarding `OCCCCC(F)(F)C(F)(F)C(F)(F)C(F)(F)F`, the result was inactive.
Still for that read-out and setting: in the case of `O=S(=O)(O)CCC(F)(F)C(F)(F)C(F)(F)C(F)(F)C(F)(F)C(F)(F)C(F)(F)C(F)(F)F` it was “inactive”.
Same read-out and setting: for `O=C(O)C(F)(F)C(F)(F)C(F)(F)C(F)(F)C(F)(F)C(F)(F)C(F)F` the value was “inactive”; for `NCC(F)(F)C(F)(F)C(F)(F)C(F)(F)C(F)(F)C(F)(F)C(F)(F)C(F)(F)F`, “inactive”; for `O=C(O)C(F)(F)OC(F)(F)C(F)(F)OC(F)(F)C(F)(F)OC(F)(F)F`, “inactive”.
On the same count and under the same terms, in the case of `NC(O)(C(F)(F)F)C(F)(F)F` it was “inactive”; in that of `O=C(Cl)C(F)(F)C(F)(F)C(F)(F)C(F)(F)C(F)(F)C(F)(F)C(F)(F)F`, “inactive”; in that of `O=C(O)C(F)(F)C(F)(F)C(F)(F)OC(F)(F)F`, “inactive”.
With `NC(=O)C(F)(F)C(F)(F)C(F)(F)C(F)F`, the result was inactive.
For `OCC(O)CC(F)(F)C(F)(F)C(F)(F)C(F)(F)F` (stereo not given), the result was inactive.

As usually defined, the AC50 is the midpoint of the concentration-response curve, whichever way the signal moves.
